# Values joined by “and” are separate entries in the source; they are usually repeats but may differ in a detail not shown here. Identical values can stand only once. Inconclusive results are not listed. Values without a mark were called inactive. Active and inactive are the calls of the source. Calls follow the shape of the dose curve; as a rule, active = well fitted curve in the direction sought with a large enough effect; inconclusive = small, poorly fitted or top-dose-only effect, or another doubt; inactive = no such curve, though single readings can be large; an effect the other way counts as inactive or inconclusive.
# Columns and labels:
# [1] = biological target: Cellular tumor antigen p53 (Homo sapiens) (UniProt P04637); assay: Primary qHTS for small molecule compounds that upregulate eGFP-tagged delta133p53alpha (in N-terminal) cells. (AID 2060322); details: NCI-H358 eGFP-delta133p53alpha fluorescence, 24 h; activation: stronger effect = higher value;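 also: cells pre-induced with doxycycline then dosed without doxycycline; series mostly up to about 56 µM; 0% = DMSO vehicle and 100% = reference activator; nearly all actives have a fitted effect of over 75% in size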
# Method in brief: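 NCI-H358 cells pre-induced 24 h with 10 ng/ml doxycycline for eGFP-delta133p53alpha, plated dox-free and exposed 24 h at 37C to titrated compounds. Fixed, Hoechst-stained; gated GFP peak intensity by laser scanning cytometry, normalized to DMSO (0%) and 57.5 uM 5-azacytidine (100%).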
# [2] = biological target: Aldehyde dehydrogenase, mitochondrial (Homo sapiens) (UniProt P05091); assay: qHTS for Inhibitors of the Aldehyde Dehydrogenase Family (ALDH2) Primary screen (AID 2061308); also: nearly all actives have a fitted effect of over 55% in size; also: potency is read from the fitted curve at half-maximal effect
# [3] = biological target: Retinaldehyde dehydrogenase 3 (Homo sapiens) (UniProt P47895); assay: qHTS for Inhibitors of the Aldehyde Dehydrogenase Family (ALDH1A3) Confirmatory screens (AID 2061311); also: nearly all actives have a fitted effect of over 60% in size; also: potency is read from the fitted curve at half-maximal effect
# [4] = biological target: Retinaldehyde dehydrogenase 3 (Homo sapiens) (UniProt P47895); assay: qHTS for Inhibitors of the Aldehyde Dehydrogenase Family (ALDH1A3) Validation screen (AID 2061312); also: nearly all actives have a fitted effect of over 45% in size; also: potency is read from the fitted curve at half-maximal effect
# [5] = biological target: Retinaldehyde dehydrogenase 3 (Homo sapiens) (UniProt P47895); assay: qHTS for Inhibitors of the Aldehyde Dehydrogenase Family (ALDH1A3) Primary screen (AID 2061315);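 also: plate controls were DMSO vehicle for no effect and reference inhibitor for full effect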
# [6] = biological target: Retinal dehydrogenase 2 (Homo sapiens) (UniProt O94788); assay: qHTS for Inhibitors of the Aldehyde Dehydrogenase Family (ALDH1A2) Confirmation screens (AID 2061314); also: nearly all actives have a fitted effect of over 65% in size; also: potency is read from the fitted curve at half-maximal effect
# [7] = biological target: Aldehyde dehydrogenase 1A1 (Homo sapiens) (UniProt P00352); assay: qHTS for Inhibitors of the Aldehyde Dehydrogenase Family (ALDH1A1) Confirmatory screens (AID 2061316); also: potency is read from the fitted curve at half-maximal effect; nearly all actives have a fitted effect of over 65% in size
# [8] = BET inhibitor-based combinations targeting novel dependencies in MECOM-rearranged (r) AML: SET-2 cell line (AID 2202231); details: SET-2 AML cells viability, CellTiter-Glo luminescence, 48 h; viability: stronger effect = lower value, series mostly up to about 46 µM;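 also: plate controls were DMSO treated cells for no effect and wells without cells for full effect; nearly all actives have a fitted effect of over 35% in size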
# Method in brief: (§1)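 Viability of cells (500 per well) is scored by luminescent CellTiter-Glo at 48 hr post-dosing. Eleven-point titrations are normalized to DMSO and empty controls and reduced to AUC values.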
# [9] = BET inhibitor-based combinations targeting novel dependencies in MECOM-rearranged (r) AML: UCSD-AML1 cell line (AID 2202235);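 also: series mostly up to about 46 µM; plate controls were DMSO vehicle wells for no effect and blank wells for full effect; nearly all actives have a fitted effect of over 40% in size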
# Method in brief: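 Using pin-tool transfer, drugs were added in 11 doses to cells (500/well), incubated 48 hr, and assessed with CellTiter-Glo. Z-AUC is a mean-centring transformation applied separately to each screened line.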
# [10] = BET inhibitor-based combinations targeting novel dependencies in MECOM-rearranged (r) AML: AML-191 cell line (AID 2202236;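 also: plate controls were vehicle wells for no effect and wells without cells for full effect; nearly all actives have a fitted effect of over 35% in size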)
# Method in brief: as §1
# Chain of Cellular tumor antigen p53 (Homo sapiens) (P04637 whole entry, looked up): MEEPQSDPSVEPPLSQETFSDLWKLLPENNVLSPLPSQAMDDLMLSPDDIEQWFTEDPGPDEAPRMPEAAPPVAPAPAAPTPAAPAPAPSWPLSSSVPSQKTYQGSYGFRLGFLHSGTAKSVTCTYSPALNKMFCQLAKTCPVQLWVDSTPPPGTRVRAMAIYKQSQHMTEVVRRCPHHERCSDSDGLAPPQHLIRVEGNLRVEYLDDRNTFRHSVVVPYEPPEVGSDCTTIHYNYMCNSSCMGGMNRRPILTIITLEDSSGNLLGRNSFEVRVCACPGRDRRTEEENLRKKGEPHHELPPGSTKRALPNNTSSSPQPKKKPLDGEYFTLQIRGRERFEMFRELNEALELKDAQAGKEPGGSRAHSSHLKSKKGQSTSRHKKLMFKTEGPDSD
structure (smiles),measurement,setting,value
COC(=O)C1=CO[C@@H](O[C@@H]2O[C@H](CO[C@@H]3O[C@H](COC(=O)/C=C/c4ccc(O)cc4)[C@@H](O)[C@H](O)[C@H]3O)[C@@H](O)[C@H](O)[C@H]2O)[C@@H]2C(CO)=CC[C@H]12,activation,[1],-3.05%
same,Potency,[2],inactive
COc1ncc(Nc2ncc([C@@H](C)N3CCN(S(C)(=O)=O)CC3)cc2-c2nc(C)nc(N)n2)cc1F,activation,[1],21%
same,Potency,[2],inactive
same,Potency,[3],10 µM (active)
same,Potency,[4],inactive
same,Potency,[5],inactive
OC[C@H]1O[C@@H](Oc2cc(O)cc(-c3cc4ccc(O)cc4o3)c2)[C@H](O)[C@@H](O)[C@@H]1O,activation,[1],13.4%
same,Potency,[2],inactive
same,Potency,[3],12.3 µM (active)
CO/N=C(/C(=O)N[C@@H]1C(=O)N2C(C(=O)O)=C(CSC(=O)c3ccco3)CS[C@H]12)c1csc(N)n1,activation,[1],-18.6% and -3.67%
same,Potency,[2],17.8 µM (active)
same,Potency,[3],7.12 µM (active)
same,Potency,[6],28.3 µM (active)
same,Potency,[5],inactive
same,Potency,[7],5.65 µM (active)
Fc1ccc(CN2CCC(Nc3ccc(C(F)(F)F)nn3)CC2)cc1F,activation,[1],-6.21%
same,Potency,[2],inactive
CC1CCC2(O1)C(C)(C)CC(O[C@@H]1O[C@H](CO[C@@H]3OC[C@](O)(CO)[C@H]3O)[C@@H](O)[C@H](O)[C@H]1O)CC2(C)O (stereo not given in full),activation,[1],1.79%
same,Potency,[2],inactive
CCCC/C=C\CCCCCc1cc(=O)c2ccccc2n1C,activation,[1],-0.893%
same,Potency,[2],8.91 µM (active)
same,Potency,[3],inactive
same,Potency,[6],6.97 µM (active)
same,Potency,[5],inactive
C[C@]1(C2CCCC2)Cc2cc(OCC(=O)O)c(Cl)c(Cl)c2C1=O,activation,[1],-3.67%
same,Potency,[2],inactive
COC(=O)c1c(CC=C(C)C)c(OC2OC(CO)C(O)C(O)C2O)c2ccccc2c1OC1OC(CO)C(O)C(O)C1O (stereo not given),activation,[1],20.6%
same,Potency,[2],inactive
COC1CC(OC2CCC3(C)C(=CCC4C3CCC3(C)C(C(C)O)CCC43O)C2)OC(C)C1OC1OC(C)C(OC2OC(COC3OC(COC4OC(CO)C(O)C(O)C4O)C(O)C(O)C3O)C(O)C(O)C2O)C(OC)C1O (stereo not given),activation,[1],-23.7%
same,Potency,[2],inactive
CNC(=S)NS(=O)(=O)c1cc(CCNC(=O)c2cc(Cl)ccc2OC)ccc1OC,activation,[1],-6.68%
same,Potency,[2],inactive
same,Potency,[3],inactive
same,Potency,[4],inactive
same,Potency,[6],inactive
same,Potency,[5],inactive
same,Potency,[7],11.3 µM (active)
CC1(C(=O)O)CC[C@]2(C(=O)OC3OC(CO)C(O)C(O)C3O)CC[C@]3(C)C(=CCC4[C@@]5(C)CC[C@H](OC6OCC(O)C(O)C6OC6OC(CO)C(O)C(O)C6O)C(C)(C)C5CC[C@]43C)C2C1 (stereo not given in full),activation,[1],-5.34%
same,Potency,[2],inactive
CC(/C=C/C1(O)C2(C)COC1(C)CC(=O)C2)O[C@@H]1O[C@H](CO)[C@@H](O)[C@H](O)[C@H]1O (stereo not given in full),activation,[1],2.68%
same,Potency,[2],inactive
CN(C)CCCCCCNC(=O)c1cccc(-c2cc(O)c3ncccc3c2)c1,activation,[1],0.333%
same,Potency,[2],inactive
same,Potency,[3],8.96 µM (active)
same,Potency,[6],inactive
CC(=O)c1c(C)cc2cccc(O)c2c1O[C@@H]1O[C@H](CO)[C@@H](O)[C@H](O)[C@H]1O,activation,[1],-2.29%
same,Potency,[2],inactive
same,Potency,[3],3.12 µM (active)
same,Potency,[6],inactive
CC1CC2OCC3(O)CCC(O)C(C14CC(c1ccoc1)OC4=O)C23CO (stereo not given),activation,[1],-6.11%
same,Potency,[2],inactive
Cc1nn(C)c2c1C(c1ccc(C(F)(F)F)cc1)C(C#N)=C(N)O2 (stereo not given),activation,[1],-5.25% and 36.9%
same,Potency,[2],inactive
same,Potency,[3],inactive
same,Potency,[4],6.31 µM (active)
same,viability,[8],87.6%
same,Potency,[9],inactive
same,Potency,[10],inactive
COc1cc(C(=O)OC[C@H]2O[C@@H](Oc3ccccc3/C=C/C(=O)O)[C@H](O)[C@@H](O)[C@@H]2O)cc(OC)c1OC,activation,[1],1.53%
same,Potency,[2],inactive
same,Potency,[3],9.79 µM (active)
CN(CCCNC(=O)c1ccc2nc3c(c(Cl)c2c1)CCCC3)Cc1ccccc1,activation,[1],20.5%
same,Potency,[2],inactive
same,Potency,[3],8.96 µM (active)
same,Potency,[4],inactive
same,Potency,[6],7.12 µM (active)
same,Potency,[5],inactive
same,Potency,[7],8.96 µM (active)
C=C(C)Cn1c(SCC(=O)c2cccs2)nc2sc3c(c2c1=O)CCCC3,activation,[1],-5.73%
same,Potency,[2],inactive
CC1=CC2C(CC1OC1OC(CO)C(O)C(O)C1O)C(C)CC(=O)C2C(C)C (stereo not given),activation,[1],4.58%
same,Potency,[2],inactive
COc1cc(C[C@H]2COC(=O)[C@@H]2Cc2ccc(O)c(OC)c2)ccc1O,activation,[1],-18.8%
same,Potency,[2],inactive
